Source: PubChem (National Center for Advancing Translational Sciences (NCATS))
KB-V1 cytotox: kills drug-selected multidrug resistant KB-V1 cells. KB-V1 MDR cells viability, CellTiter-Glo, 72 h. Potency, µM (doses to about 46.1 µM), actives largely listed as cytotoxic. actives 3.4% (n = 400,000). AID 1347076; note: nearly all actives have a fitted effect of over 60% in size
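Luminescent ATP read-out (CellTiter-Glo, 10 min) measures survival of drug-selected KB-V1 MDR cells after 72 h, 37 degrees C compound exposure. Medium: phenol-red-free DMEM, 10% FBS. Values from fitted concentration-response curves.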
HT1080-NT tox: kills 2HG-producing HT-1080-NT fibrosarcoma cells | HT-1080-NT fibrosarcoma viability, CellTiter-Glo ATP luminescence, 48 h | Potency, µM (top dose mostly 46.1 µM), hits mostly cytotoxic | actives 1.6% (n = 360,000) | AID 686970;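 note: NT is the 2HG producing partner of a matched IDH1 knockdown line; nearly all actives have a fitted effect of over 55% in size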
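HT-1080-NT; 750 cells/well; 5% FBS RPMI; 48 h compound, 37 degrees C; CellTiter-Glo luminescence; curve fitting and curve-class assignment.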
TDP1 cell noCPT: qHTS for Inhibitors of human tyrosyl-DNA phosphodiesterase 1 (TDP1): qHTS in cells in absence of CPT; DT40 Tdp1-/- hTDP1 cells, no CPT, ATP luminescence, 48 h; Potency, µM (top dose mostly 46.2 µM), hits mostly inhibitors; actives 15% (n = 420,000); AID 686978, 2013; note: nearly all actives have a fitted effect of over 55% in size
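DT40 Tdp1-/-;hTDP1 cells, no CPT (DMSO vehicle only), 400 cells/well; compounds pin-transferred; ≥48 hr, 37 °C; CellTiter-Glo 30 min RT dark, luminescence read.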
DT40 TDP1 CPT: DT40-hTDP1 cell growth loss with CPT; chicken DT40 Tdp1-/-;hTDP1 cells + 20 nM CPT, ATP luminescence, 48 h; Potency, µM (top dose mostly 46.2 µM), usual class: inhibitors; actives 12% (n = 420,000); AID 686979; note: nearly all actives have a fitted effect of over 55% in size
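Chicken DT40 Tdp1-/- cells complemented with human TDP1, 400 cells/well, exposed to compounds plus 20 nM camptothecin for at least 48 h at 37 C; viability read as ATP content by CellTiter-Glo luminescence.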
KB-3-1 tox: kills parental KB-3-1 adenocarcinoma cells. AID 1347075. Potency, µM (series often up to 46.1 µM), actives largely listed as cytotoxic. KB-3-1 viability, CellTiter-Glo ATP luminescence, 72 h. actives 1.4% (n = 400,000); note: nearly all actives have a fitted effect of over 60% in size
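Screening of KB-3-1 cells (DMEM, 10% FBS, phenol-red free) ran from lowest to highest compound concentration; after 72 h at 37 °C viability was read luminescently and curves fitted.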
HT1080 IDH1KD tx: HT-1080 IDH1 knockdown cell toxicity (counter line); HT-1080 IDH1 knockdown viability, ATP luminescence, 48 h; Potency, µM (titrated, usually from 46.1 µM), actives largely listed as cytotoxic; actives 2% (n = 360,000)
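Cytotoxicity counter-line: IDH1KD HT-1080, 48 h, CellTiter-Glo. Curves classed by r2, magnitude and activity.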
Hits are given with their value; – = inactive; ? = inconclusive; · = no result shown. Only some compounds are listed: those with a hit (about 19% of all), similar ones and a draw of the others. Calls come from the whole dose curve; as a rule, active = well fitted curve in the direction sought with a large enough effect; inconclusive = small, poorly fitted or top-dose-only effect, or another doubt; inactive = no such curve, though single readings can be large; an effect the other way counts as inactive or inconclusive.

SMILES	KB-V1 cytotox	HT1080-NT tox	TDP1 cell noCPT	DT40 TDP1 CPT	KB-3-1 tox	HT1080 IDH1KD tx
CCC(C(=O)NCCC1=CCCCC1)n1nc(C)c2c(C)n(-c3ccccc3)nc2c1=O (configuration not stated)	?	–	25.9µM	?	–	–
O=C(OCC(O)CN1CCCCC1)C12CC3CC(CC(C3)C1)C2 (configuration not stated)	–	–	–	–	–	–
O=C(CCNC(=O)OCC1c2ccccc2-c2ccccc21)NOCc1ccccc1	–	–	4.11µM	3.26µM	–	–
Cc1cccc(C(=O)NCCN2CCCC2)c1	–	–	–	–	–	–
O=C(COC(=O)C1(c2ccccc2)CC1)NNC(=O)c1ccccc1	–	–	–	–	–	–
CC1(C(=O)Nc2cccc3c2CCCC3)CCN1C(=O)CCC1CCCC1 (configuration not stated)	–	–	?	21µM	–	–
C=CCn1cc(CN2CCC(C(=O)Nc3cccc(-c4cccc(F)c4)c3)CC2)c(C)n1	?	–	16.4µM	23.1µM	?	–
N#CCSc1nnc(C2CCCCC2)n1Cc1ccccc1	–	–	–	10µM	–	–
CCOc1ccc(C2C(=O)N(C3CCCCC3)CC(=O)N2Cc2ccc(F)cc2)cc1OC (configuration not stated)	·	·	–	?	·	·
N#CC(C#N)=Cc1ccc(OCC(=O)N2CCOCC2)cc1	–	–	?	21µM	–	–
CCCCN(C=O)c1c(CC)nc2c(OCc3ccc(S(C)(=O)=O)cc3)cccn12	?	–	?	–	–	–
Cc1ccc(NC(=O)CN2CCc3cc4c(cc3C2C)OCCCO4)cc1 (configuration not stated)	–	–	?	?	–	–
COc1cc(NC(=O)c2ccc(F)cc2)c(OC)cc1Cl	–	–	–	–	–	–
Cc1ccc(CN(Cc2ccco2)C(=O)c2oc3cc(Br)ccc3c2C)cc1	–	·	?	?	–	·
COc1ccc(Br)cc1S(=O)(=O)N1CCCC1	–	–	8.2µM	9.2µM	–	–
Cc1ccc(-c2c[nH]c(=S)n2-c2ccccc2)cc1	–	–	–	?	–	–
O=C1N[C@H](Cc2ccccc2)COC(=O)[C@H](Cc2ccc(F)cc2)CC/C=C/C[C@@H]1CC(=O)N(CCO)Cc1ccccc1	?	–	?	10.3µM	–	?
Cc1cc(Cl)ccc1Oc1nccc(N(C)C)c1C#N	?	?	16.4µM	?	–	–
CCC(C)c1ccccc1NC(=O)COC(=O)c1ccc2[nH]c3c(c2c1)CCCC3 (configuration not stated)	21µM	–	18µM	16µM	?	?
CCc1nc2c(OCc3ccc(Cl)cc3)cccn2c1N(C=O)Cc1ccccc1	–	23µM	23µM	?	?	?
O=C(c1ccncc1)N1c2ccccc2Sc2ccccc21	–	?	9.2µM	20.6µM	?	–
CCSc1ccccc1C(=O)Nc1ccc(-c2nc3ccccc3s2)c(O)c1	·	·	13µM	9.2µM	·	·
Cc1c(C(=O)NC(=S)Nc2ccccc2N2CCCC2)cccc1[N+](=O)[O-]	13µM	–	?	?	–	–
COc1ccc(NC(=O)c2cc(-c3ccco3)nc3ccccc23)cc1	–	?	?	–	–	?
COc1ccc(Cl)cc1NC(=O)CN1C(=O)C(=O)N(C2CCCC2)C1=O	–	–	–	–	–	–
SMILES	KB-V1 cytotox	HT1080-NT tox	TDP1 cell noCPT	DT40 TDP1 CPT	KB-3-1 tox	HT1080 IDH1KD tx
CN(CC(=O)Nc1ccc(F)cc1)C(=O)c1ccccc1Sc1ccccc1C#N	?	–	?	?	–	–
C#CCN(C[C@@H]1[C@@H](OC(=O)NCCCCCC)[C@@H](OC(=O)NCCCCCC)Cn2c(=O)n(CCCCCC)c(=O)n21)S(=O)(=O)c1ccc(C)cc1	?	–	?	?	–	–
CN1CCN(NC(=O)c2cc(-c3ccc(Br)s3)nc3ccccc23)CC1	–	20.6µM	7.31µM	?	–	23.1µM
COc1ccc(C2=NS(=O)(=O)N(C)C(C(=O)Nc3ccc(C)cc3)=C2)cc1	?	–	21µM	?	–	–
Cc1ccn(CCNC(=O)C2CCC(=O)N(CCc3ccc(Cl)cc3)C2)n1 (configuration not stated)	·	–	–	–	·	–
O=[N+]([O-])c1ccccc1/C=N/NC1=NCCN1	–	–	–	–	–	–
CCC1CCCCN1S(=O)(=O)c1ccccc1[N+](=O)[O-] (configuration not stated)	–	–	23.1µM	20.6µM	–	–
COc1ccc(/C=N/NC(=O)c2ccc(=O)n(C)c2)cc1OC	–	–	–	–	–	–
CC(CN1CCN(C)CC1)OC(=O)c1ccc(F)cc1 (configuration not stated)	–	–	–	–	–	–
Cc1noc(C)c1C(=O)N1CCC2(CC1)CN(C(=O)Nc1cccc(F)c1)C2	·	·	–	–	·	·
NC(N)=Nc1nc(-c2ccccc2)c2ccccc2n1	–	–	15µM	26µM	?	18µM
C=CCCC(=O)Nc1ccc(Br)cn1	?	?	18µM	?	?	?
O=C(Nc1ccncc1)Nc1ccc(Br)cc1Cl	–	–	?	21µM	–	–
CN(C)C(=O)Cn1cnc2c(cnn2-c2ccc(F)cc2)c1=O	–	–	–	–	–	–
CCOC(=O)c1cnc(SC2CC(=O)N(c3ccc(C)cc3)C2=O)nc1N (configuration not stated)	?	–	4.1µM	3.3µM	–	–
CC1(C)NC(=O)N(CCOCCOc2ccc3ccccc3c2Br)C1=O	21µM	–	?	?	–	?
Cc1ccc(/C=C/C(=O)N2CCN(S(=O)(=O)c3cccs3)CC2)o1	–	–	–	–	–	–
CC1=CC2=NC(=O)CC(C)(C(=O)N(CC(=O)NC3CCCC3)c3ccccc3F)N2C=C1 (configuration not stated)	–	–	–	–	–	–
CC1CCN(c2nn3c(=O)c(C(=O)NCCc4ccccc4)cnc3s2)CC1	–	·	?	9.2µM	–	·
Cc1ccsc1-c1cc2nc(NCCOc3ccccc3Cl)n(C)c(=O)c2s1	?	–	?	?	–	–
O=C(Cc1cccs1)Nc1nc(-c2ccccc2)cs1	16µM	–	8.2µM	23µM	?	?
CCCCNC(=O)c1sc2ncnc(N3CCc4ccccc4C3)c2c1C	–	–	8.2µM	15µM	–	–
Cc1ccc(CSc2cn(CC(=O)N3CCCCCC3)c3ccccc23)cc1	·	·	21µM	?	·	·
